In the library only some 4% were active in any assay of this set; here they are far more common.
Gli-Sufu block – Gli-Sufu pathway antagonism; inhibition, % at 5 µM; AID 588413; Sufu-KO-LIGHT fibroblasts, Gli luciferase reporter luminescence; actives 0.74% (n = 340,000);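 active = inhibition above about 55%, limit read from the data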;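 also: 0% = DMSO-treated cells and 100% = wells with medium but no cells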
Mdm2 MdmX PPI – inhibitors of human Mdm2/MdmX interaction; actives 3% (n = 330,000); AID 485346; SaOS-2 split-luciferase Mdm2/MdmX complementation, luminescence; inhibition, % at 8 µM;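 active = inhibition of at least 50% at 8 µM in the primary screen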
Target sequence (O15151 whole entry, looked up): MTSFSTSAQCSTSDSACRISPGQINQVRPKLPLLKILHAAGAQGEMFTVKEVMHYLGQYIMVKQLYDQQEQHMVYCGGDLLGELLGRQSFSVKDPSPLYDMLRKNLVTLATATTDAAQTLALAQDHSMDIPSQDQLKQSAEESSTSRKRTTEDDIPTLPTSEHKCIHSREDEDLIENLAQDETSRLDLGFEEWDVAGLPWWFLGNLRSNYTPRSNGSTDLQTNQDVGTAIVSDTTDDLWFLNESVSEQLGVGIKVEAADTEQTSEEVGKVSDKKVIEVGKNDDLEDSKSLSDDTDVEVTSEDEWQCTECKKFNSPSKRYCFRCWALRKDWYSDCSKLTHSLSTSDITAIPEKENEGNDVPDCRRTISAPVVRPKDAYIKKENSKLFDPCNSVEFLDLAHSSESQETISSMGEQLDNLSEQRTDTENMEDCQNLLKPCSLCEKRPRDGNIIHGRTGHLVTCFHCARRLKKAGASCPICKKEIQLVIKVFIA
Target sequence (Q00987 whole entry, looked up): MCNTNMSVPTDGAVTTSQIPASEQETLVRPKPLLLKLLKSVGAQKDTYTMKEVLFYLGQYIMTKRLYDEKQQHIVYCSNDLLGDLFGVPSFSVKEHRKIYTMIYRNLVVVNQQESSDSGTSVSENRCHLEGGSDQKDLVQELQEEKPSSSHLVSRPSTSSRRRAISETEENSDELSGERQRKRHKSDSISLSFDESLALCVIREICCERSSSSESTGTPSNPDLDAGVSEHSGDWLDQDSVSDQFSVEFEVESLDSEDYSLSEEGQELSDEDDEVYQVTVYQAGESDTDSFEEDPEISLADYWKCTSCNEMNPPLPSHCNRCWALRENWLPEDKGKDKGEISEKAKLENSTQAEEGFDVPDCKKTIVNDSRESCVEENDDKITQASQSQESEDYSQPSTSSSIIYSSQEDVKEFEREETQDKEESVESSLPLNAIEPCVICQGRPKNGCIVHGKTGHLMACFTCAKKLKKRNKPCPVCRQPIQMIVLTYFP
Jurkat NFkB inh – inhibitors of the PMA/ionomycin-induced NF-kB reporter in Jurkat cells; inhibition, % at 4 µM; AID 435003; PMA/ionomycin-induced NF-kB luciferase reporter, luminescence; actives 0.53% (n = 330,000); in the data active = inhibition above about 50%
Beta cell apopt – beta cell apoptosis inhibition | INS-1E cytokine-induced death, ATP luminescence, 48 h; percent of positive-control rescue, neutral wells zero | protection from apoptosis, % (concentration not given with the values) | actives 0.8% (n = 300,000);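 active = Every replicate reaches about 75%, or at least half do and their mean reaches it too, limit read from the data; inconclusive = At least half of replicates reach the limit but their mean does not; inactive = Under half of replicates reach the limit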;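 also: 0% = cytokine-treated negative control wells and 100% = positive control rescue; higher means more ATP so stronger rescue from cytokine killing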
697 NFkB inh – inhibitors of the PMA/ionomycin-induced NF-kB reporter in 697 B cells; 697 B-cell NF-kB luciferase reporter, 16 h; inhibition, % at 4 µM; actives 0.33% (n = 330,000); AID 435022; in the data active = inhibition above about 35%
An asterisk follows results filed as active; u = inconclusive; x = not tested or not shown.

SMILES	Gli-Sufu block	Mdm2 MdmX PPI	Jurkat NFkB inh	Beta cell apopt	697 NFkB inh
COc1ccc(Br)cc1CN(C)CC(=O)NCc1ccc(F)cc1	15.2	21.3	1.3	97.8*	-12.8
CC(=O)c1ccc(N2CCN(C(=O)CNS(=O)(=O)c3ccc4c(c3)OCCCO4)CC2)c(F)c1	-2.0	16.5	14.4	x	-15.9
C/C(=N\Nc1nc2ccccc2s1)c1ccc(Br)s1	19.4	10.0	-2.9	90.4*	-36.8
COc1ccc(-c2sc3cc4c(cc3c2C#CC2(O)CCCCC2)OCO4)cc1	10.3	5.6	-11.3	-9.4	-17.3
Cc1ccc(O)c(/C=N/NC(=O)c2[nH]ncc2Br)c1	-9.0	-19.1	-24.3	84.3*	-91.8
Cc1cc(C(=O)N/N=C/c2ccc(-c3ccc([N+](=O)[O-])cc3C)o2)n[nH]1	-7.7	2.3	-1.3	-1.5	19.8
COc1cccc(N(C(=O)Cn2nnc(-c3ccc(F)cc3)n2)C(C(=O)NCC2CCCO2)c2ccc(Cl)cc2)c1 (configuration not stated)	29.4	32.0	-9.1	-8.1	8.3
CCCCOc1cc(NCc2ccccc2)c2ncn(C(C)C)c2c1	6.7	47.0	12.7	79.5*	-11.7
Nc1cc(Cl)ccc1N1CCCCCC1	2.1	-1.4	-10.4	-2.7	0.0
CCNC(=O)NC(=O)COC(=O)CCCSc1nc2ccccc2[nH]1	26.1	-19.1	9.4	-6.0	7.6
CC(=O)Nc1cc(C(=O)NCCN2CCN(Cc3ccccc3)CC2)ccc1Sc1ccc(C)cc1	13.5	38.2	-0.5	0.7	2.9
COc1ccc([N+](=O)[O-])cc1NCC(=O)Nc1cccc(S(=O)(=O)N2CCCC2)c1	12.2	31.2	-14.0	x	23.7
COc1ccccc1CNc1ncnc2sccc12	46.7	9.4	35.0	97.2*	0.4
Cc1ccc(C(=O)Nc2cccc3[nH]c(C(F)(F)F)nc23)cc1	-3.8	2.9	-0.7	78.3*	-10.0
CC1=NN(c2nc3ccccc3[nH]2)C(=O)/C1=C/N(C)C	-25.2	28.9	7.2	113.5*	-16.0
C=CCn1c(SCC(=O)c2[nH]c(C)c(C(=O)OCC)c2C)nc2scc(-c3ccc(OC)c(OC)c3)c2c1=O	16.0	x	x	94.9*	x
CC(=O)c1cccc(N=c2scc(-c3ccc(S(=O)(=O)N4CCOCC4)cc3)n2CCO)c1	39.3	-1.9	30.8	75.1*	-6.0
Nc1c(Cl)ncnc1N/N=C/c1ccccn1	77.0*	x	x	118.6*	x
O=C(Nc1ccc(Oc2ccccc2)cc1)C1CCN(c2c3c(nc4ncnn24)CCC3)CC1	70.3*	36.6	16.4	58.0	-15.9
C[C@H]1NC(=O)[C@@]2(C)[C@@H](c3ccccc3)[C@H]3COc4ccccc4[C@@H]3N2C1=O	2.6	9.9	2.7	1.6	8.6
CCc1ccc(Nc2n[n+](-c3ccccc3)c(-c3cccc(C)c3)s2)cc1	69.9*	3.2	8.9	69.1	-8.5
Cc1ccc2nc(NC(=O)C3CC3C)sc2c1 (configuration not stated)	-26.1	-113.7	-133.3	x	-178.3
Cc1ccc(NC(=O)CSc2cccc[n+]2[O-])c([N+](=O)[O-])c1	-7.2	10.8	-12.2	-1.3	-8.1
CCN1CSC(=S)N(Cc2ccccc2)C1	62.5*	40.2	-6.5	-8.4	6.8
NC(=S)N/N=C/c1ccc(C23CC4CC(CC(C4)C2)C3)cc1	41.2	46.1	-19.8	77.1*	-73.2
SMILES	Gli-Sufu block	Mdm2 MdmX PPI	Jurkat NFkB inh	Beta cell apopt	697 NFkB inh
CCc1cc[n+](C2=C([O-])c3ccccc3C(=O)/C2=N\S(=O)(=O)c2cccs2)cc1	19.9	29.0	30.8	105.8*	1.8
CCOC(=O)N1CCN(S(=O)(=O)c2ccc(C(=O)NNc3nc4ccc(Cl)cc4s3)cc2)CC1	-7.8	34.2	0.8	81.8*	-7.3
CC(=O)NC(c1cccs1)c1cc([N+](=O)[O-])c2cccnc2c1O (configuration not stated)	-13.8	x	x	89.7*	x
CCc1cc2cc3c(cc2nc1SCC(=O)Nc1c[nH]c(=O)[nH]c1=O)OCO3	-12.4	30.4	-7.4	1.2	20.8
Cc1ccc(-n2c(Cl)c(Cl)nc(Cl)c2=O)cc1	10.5	x	x	98.4*	x
O=C1Nc2ccccc2N(O)N1c1ccc(S(=O)(=O)N2CCOCC2)cc1	-2.1	-10.3	-3.0	-3.3	6.8
COc1ccccc1N1CC(C)(C)C(=O)N(C(=O)c2ccc(Cl)cc2)C1=S	3.3	30.8	22.8	85.1*	3.2
CC(=O)c1cccc(NS(=O)(=O)c2ccc(N/C=C\C(=O)c3ccc(F)cc3)cc2)c1	32.6	7.1	6.7	97.9*	-42.5
O=c1c(Cl)c2oc3ccccc3nc-2c2ccccc12	3.2	12.5	-13.2	85.5*	-28.9
CC(C)(C)c1cc(CCC(=O)NNC(=S)NC(=O)c2ccccc2)cc(C(C)(C)C)c1O	58.9*	48.3	-1.3	u	-28.3
S=C(NCCc1ccccc1)Nc1ccc(Nc2ccccc2)cc1	8.7	41.5	1.4	91.7*	1.0
CCC1=NN(C(=O)c2ccccc2O)C(O)(c2ccccc2)C1 (configuration not stated)	-12.3	41.2	11.1	86.9*	-53.3
CCCCc1c(CCC)c(=N)c2ccccc2n1C	75.9*	35.9	39.8	26.1	-20.3
COCCNC(=O)c1ccc(N2CCCCC2)c(NS(=O)(=O)c2ccc(C)cc2)c1	6.8	8.6	6.4	0.2	-2.0
COc1cccc(/C=N/Nc2snc(SC)c2C#N)c1O	-1.2	43.7	-35.1	100.7*	-97.4
CC1=C(C)CC(C(=O)NCc2c(F)cccc2Cl)C(C(=O)O)C1 (configuration not stated)	7.8	11.3	10.9	-5.1	10.5
COc1ccccc1/C=C1\SC(=S)N(CCC(=O)Nc2ccc(C(=O)O)c(O)c2)C1=O	7.5	-21.7	2.0	-0.8	16.8
[O-]/C(=C(\C(=S)NCc1ccccc1)[n+]1ccccc1)c1ccc(Cl)s1	2.5	20.5	-0.3	-6.1	2.8
O=C(CCN1C(=O)/C(=C\c2ccccc2)SC1=S)NNC(=O)c1ccccc1O	-5.6	-5.4	0.9	3.4	18.9
O=[N+]([O-])c1cccc(/C=N/n2cnnc2)c1	2.8	27.5	16.5	81.7*	8.1
CSCCC(NC(=O)c1ccccc1Br)C(=O)N1CCCCCCC1 (configuration not stated)	-1.2	-3.7	7.8	-3.6	9.4
Cc1ccc(OCc2cc(C(=O)N(C)Cc3cc(C4CC4)n[nH]3)no2)cc1C	-21.8	17.1	-0.6	u	-26.4
CCCCCCCCCCCCCCCC[N+](C)(C)CCl	57.8*	x	x	x	x
CS/C(=C/[N+](=O)[O-])Nc1cccc2c1C(C)CC2(C)C (configuration not stated)	-11.7	-20.1	0.6	4.1	3.9
Cc1ccccc1OCCn1c(C)nc2ccccc21	48.4	13.7	28.6	77.7*	-62.3
CC1CCCCN1S(=O)(=O)c1ccc(C(=O)Nc2nnc(-c3ccccc3Cl)o2)cc1 (configuration not stated)	4.7	40.8	2.9	x	-26.3
O=C(c1c(F)cccc1F)N1CCN(CCOc2ccccc2)CC1	2.4	11.6	1.2	6.1	-2.0
CC(C)CCCCCCCCCCCCC(=O)NCC(=O)NC1C(C)OC(Nc2ncnc3nc[nH]c23)C(O)C1O (configuration not stated)	69.6*	x	x	x	x
O=C(CCCN1C(=O)/C(=C/c2ccccc2)SC1=S)NCCCn1ccnc1	6.7	21.7	2.5	120.8*	-17.9
CC(=O)NC(Cc1ccc(F)cc1)C(=O)NC1CCN(c2ncccc2[N+](=O)[O-])CC1 (configuration not stated)	1.1	4.8	4.2	1.5	18.9

Screens as filed in PubChem BioAssay.
